Data as given in ChEMBL document CHEMBL3988442, “University of Dundee, Small-Polar-MMV Screening Library” (2021).
The campaign covered roughly 53,000 compounds. About 900 (1.7%) showed an effect of 50% or more. This excerpt belongs to a sample that is enriched for strong results.

The compounds below were run on Mycobacterium tuberculosis (assay: Cornell - Phenotypic assay to identify agents that inhibit growth of Mycobacterium tuberculosis). Conditions: 10 mM as filed; unlikely as a test dose.
Assay type: functional
Set-up: scale not given: direction of the effect not stated beside the values

Point of comparison: `Cc1noc(NC(=O)c2ccccc2)n1`, “Percent Effect” value -1.268%. Against it:
- O=C(N[C@H]1CN(c2ccncc2)C[C@@H]1C1CC1)C1CCOCC1 — higher, 6.471%
- O=C(N[C@H]1CN(c2nc(CO)cs2)C[C@@H]1C1CC1)C1CCCCC1 — higher, 56.52%
- CCC[C@H]1CN(c2nc(CO)cs2)C[C@@H]1NC(=O)C1CCC1 — higher, 52.87%
- CC(=O)N[C@@H]1CN(c2nc(CO)cs2)C[C@H]1c1ccc(C)o1 — higher, 3.039%
- OCc1csc(N2C[C@@H](CN3CCCCCC3)[C@@H](CO)C2)n1 — lower, -1.997%
- CCC[C@H]1CN(c2nc(CO)cs2)C[C@@H]1NC(=O)C1(COC)CC1 — higher, 20.53%
- O=C(c1cccs1)N1CCC2(CC1)CN(c1ccsc1)C(=O)CO2 — higher, 16.06%
- Clc1ccc(C2(CNC3=NCCN3)CC2)cc1.I — lower, -15.81%
- CCOC(=O)N1CCNC(c2cccs2)C1 (stereo not drawn) — lower, -4.593%
- Cc1nc(CN2CCC(N(C)Cc3nnc(C4CC4)n3C)C2)cs1 (stereo not drawn) — higher, 55.81%
- CN(Cc1nnc(C2CC2)n1C)C1CCN(Cc2ccccc2)C1 (stereo not drawn) — higher, 104.3%
- Cc1cnc(CN2CCC(N(C)Cc3nnc(C4CC4)n3C)C2)cn1 (stereo not drawn) — higher, 8.133%
- CN(Cc1nnc(C2CC2)n1C)C1CCN(Cc2ccon2)C1 (stereo not drawn) — lower, -5.558%
- CN(Cc1nnc(C2CC2)n1C)C1CCN(Cc2ccncc2)C1 (stereo not drawn) — lower, -21.05%
- CN(Cc1nnc(C2CC2)n1C)C1CCN(Cc2ccc(F)cc2)C1 (stereo not drawn) — higher, 10.51%
- CC(=O)N1CCC(c2ncc(C(=O)Nc3ccccc3)c(C)n2)CC1 — higher, 16.5%
- O=C(CC1CC1)N1CCC2(CC1)CN(Cc1cccnc1)C(=O)CO2.O=C(O)C(F)(F)F — higher, 2.615%
- COCCN1C[C@H]2CCN(C(=O)c3cc(C)on3)CC[C@H]2S1(=O)=O — lower, -32.34%
- CNC(=O)c1cc2ccccc2n1C — higher, -0.05075%
- CC(C)(C)c1csc(CCNC(=O)C(c2ccccc2)n2cnnn2)n1 (stereo not drawn) — higher, 11.39%
- Cc1noc(NC(=O)c2ccc(Br)o2)n1 — higher, 16.32%
- Cc1ccc(C(=O)Nc2nc(C)no2)cc1 — higher, 27.63%
- O=C(NCCn1ccnc1)c1cccc(Br)c1 — higher, 9.854%
- Cc1noc(NC(=O)c2ccc(Br)cc2)n1 — higher, 106.9%
- Cc1noc(NC(=O)c2ccc(OC(F)(F)F)cc2)n1 — higher, 104.6%
- Cc1noc(NCc2ccc(F)cc2)n1 — lower, -8.844%
- Cc1noc(COCC(=O)Nc2ccc(Br)c(C)n2)n1 — higher, 11.41%
- Cc1noc(NC(=O)c2cccc(Br)c2)n1 — higher, 106.3%
- Cc1noc(NC(=O)c2ccc(C#N)cc2)n1 — higher, 13.91%
- Cc1noc(NC(=O)CCNC(=O)c2ccc(Br)cc2)n1 — lower, -19.08%
- Cc1noc(NC(=O)c2ccc(Br)s2)n1 — higher, 105.7%
- CN1C(=O)C2(CC(=O)Nc3[nH]ncc32)c2cc(F)ccc21 (stereo not drawn) — higher, 1.042%
- COCCNC(=O)c1sc2ccccc2c1C1CCC(CN)CC1.Cl (stereo not drawn) — lower, -3.556%
- CC(C)c1nccn1-c1nccnc1C1CCCN1Cc1cccnc1 (stereo not drawn) — lower, -9.727%
- CN(C)c1cc(C2CCCNC2)ccn1.Cl.Cl (stereo not drawn) — higher, 40.71%
- CC(C)(C)OC(=O)N1CCn2c(nnc2C2CCCNC2)C1 (stereo not drawn) — lower, -27.32%
- CCC(C)(C)n1nnnc1C(c1cccs1)N1CCCCC1 (stereo not drawn) — higher, 33.43%
- CCC(C)(C)n1nnnc1C(c1cccs1)N1CCc2ccccc21 (stereo not drawn) — higher, 26.96%
- CCC(C)(C)n1nnnc1C(c1cccs1)N1CCc2ccccc2C1 (stereo not drawn) — higher, 77.94%
- CCOc1ccccc1CN(C)C(=O)CN1C(=O)OC[C@@H]1C(C)C — lower, -25.38%
- NCc1n[nH]c(=O)n1-c1cccc(Cl)c1Cl — lower, -49.88%
- Cc1cccc(-c2nccnc2C2CCN(C)CC2)c1C — lower, -15.39%
- NC(=O)c1c(-c2ccc(Cl)cc2)csc1NC(=O)CCC(=O)O — higher, -1.119%
- O=C(COc1coc(CN2CCCCCC2)cc1=O)c1ccccc1 — lower, -10.82%
- O=C(COc1coc(CN2CCCCC2)cc1=O)c1ccc(Cl)cc1 — higher, 53.44%
- O=C(COc1coc(CN2CCOCC2)cc1=O)c1ccc(Cl)cc1 — higher, 4.659%
- CSCCC(=O)N1CCCC(c2ncc[nH]2)C1 (stereo not drawn) — higher, 7.779%
- NC1(c2nc(-c3cccs3)cc(=O)[nH]2)CCCCC1 — lower, -54.45%
- NC1(c2nc(-c3cccs3)cc(=O)[nH]2)CCCC1 — lower, -47.24%
- NC1(c2nc(-c3ccccc3)cc(=O)[nH]2)CCCC1 — higher, 17.2%
- COC(=O)CCc1c(C)nn(-c2nc(C)cc(=O)[nH]2)c1C — higher, 23.13%
- Cc1cc(=O)[nH]c(-n2nc(-c3ccccc3)cc2N)n1 — higher, 94.92%
- Cc1cc(=O)[nH]c(-n2nc(C)c(CCC(=O)NCc3cccs3)c2C)n1 — higher, 13.95%
- CCCS(=O)(=O)NCCn1ccc(-c2cccs2)n1 — lower, -17.91%
- CCCc1cc(=O)[nH]c(-n2nc(-c3cccs3)cc2N)n1 — higher, 94.38%
- Cc1cc(=O)[nH]c(-n2nc(-c3cccs3)cc2N)n1 — higher, 98.99%
- COc1cc(N2C[C@H]3CN(Cc4ccccn4)C[C@H]3C2)ncn1.O=C(O)C(F)(F)F — higher, 8.566%
- Cn1nnnc1SC1CCc2ccccc2NC1=O (stereo not drawn) — higher, 4.345%
- O=C(COC[C@]12COC[C@H]1CN(C1CCC1)C2)N1CCCC1.O=C(O)C(F)(F)F — lower, -23.94%
- CS(=O)(=O)NCC1Cc2ccccc2O1 (stereo not drawn) — lower, -12.85%
- CN(CC1COc2ccccc2O1)C(=O)C1=NN(C)C(=O)CC1 (stereo not drawn) — higher, 21.15%
- CCC1CN(CCCNS(C)(=O)=O)c2ccccc2O1 (stereo not drawn) — higher, 99.54%
- CCC1CN(CCNS(C)(=O)=O)c2ccccc2O1 (stereo not drawn) — higher, 23.74%
- CCC1CN(CCCO)c2ccccc2O1 (stereo not drawn) — higher, 66.97%
- CCCN(CC1COc2ccccc2O1)C(=O)CCN1C(=O)CCC1=O (stereo not drawn) — higher, 17.77%
- Cc1cccc(CN2CCC3(CCN(Cc4ccccn4)C3)C2=O)c1.O=C(O)C(F)(F)F.O=C(O)C(F)(F)F (stereo not drawn) — higher, 1.967%
- COc1cc(CCC(=O)N2CCC(c3cc4nccnc4[nH]3)CC2)on1 — higher, 16.88%
